The results in this text go back to the supplement of paper PMC6555819.

In the assay the test system is VDR:RXRa (NR concentration 270 nM, RXRa partner concentration 90 nM). Briefly: PBM binding z-score (relative to random genomic background probes); higher = stronger binding; sequences stand for … in GC…GCGATTGACAGCGTAGAATGAAGG
The procedure: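 Protein-binding microarray (Agilent 4x180K custom design, double-stranded 60-nt probes: 5' GC cap, 34-nt variable region, 24-nt constant primer region; full probe sequence given). Purified or IVT nuclear receptor:RXRα heterodimers (3:1 NR:RXRα, mostly 270:90 nM) or homodimers were incubated for 1 h in PBS with 2% milk and no ligand, then detected with Alexa488 antibodies. Fluorescence from o1-orientation probes (~5 replicates averaged) was converted to z-scores against 500 random hg19 background probes. Variable regions are seed direct-repeat (DR0–DR5) sites, all their single-nucleotide variants and half-site ablations.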
On to CATAGTTGGTCAGGAGGTCACACACCGGATATGA, for which the PBM binding z-score came to 3.94.

With AGTCAAAGTTCAGGACGAGGTAACGCAAAGCACG, the PBM binding z-score was determined as 2.89.

On to TCATATAGGTAATACAGGTGAAAGTGGGCATCTA, for which the PBM binding z-score worked out at 1.47.

For the sequence GCTAGTTGGTCAGTAAAAGGTCACCCACCGGTCG, the PBM binding z-score amounted to 3.44.

For the sequence TTGCCAAGGTGAGCTGAGGTCGTTGATCCAACTC, the PBM binding z-score was found to be 3.93.

The sequence TAGCCTAGGTCATTCAGGGGCGAGTATAGAAAGC returned a PBM binding z-score of 4.57.

For the sequence CCAACTGGGCCATCAGGTCATTGATATCAACGTT, the PBM binding z-score was found to be 1.98.

Turning to CAAACTAGCTCACCGGAAGGTCAAAGTCCGCATG, the PBM binding z-score was found to be 2.8.

Take CCTAACAGGCCAGGGTCACTCAAGCATTTCGCTT: the PBM binding z-score is 2.86.

Sequence CGTCAAAGTTCAAGGTAACGCAACAGAAAGCAGC displayed a PBM binding z-score of 3.67.

TCTCCGAGGACACGAAAGGTCAGAGCTCGACATC gave a PBM binding z-score of 3.72.

In the case of GATACAGGGTCAGCTAGAGGCCAGACTATGGAAA, the PBM binding z-score was 3.23.

In turn, AGAACGAGGGCAATGAGTCGATAGCACGGGTGGC yielded a PBM binding z-score of 2.39.

CCTTTCGGGTCACTGACAGGTTATAGCATTTGGA showed a PBM binding z-score of 3.86.

For the sequence GCAGACAGGTGAACCGCAGGTAACTCAGGGTGGC, the PBM binding z-score was determined as 0.332.

Take CCGACAGGGGCAAGGTTACCATAACGCACAGCCA: the PBM binding z-score is 0.616.

As for TAGCCTAGGTCTTGCGGGCCAGTATAGTGTCGGC, the PBM binding z-score is -0.977.

As for ATCGACAGGTCGTGAGGTGAGTATACAGAAAGGC, the PBM binding z-score came out at 1.12.

In turn, CCGACTGGGGCATCAGGTTACCATAAGCCAGCCC displayed a PBM binding z-score of -0.451.

The sequence GCTATTATTTGAAAGGGCAACCGAATGATTCTCG yielded a PBM binding z-score of 0.646.

Sequence TCTAGTTGGTCACGGAGGTCACTCACGACGGGTA registered a PBM binding z-score of 5.6.

In turn, CCTATTAGTTGACCATAAGAGCAACCGAAGCTCG yielded a PBM binding z-score of 1.06.

In turn, TAGCCTAGGTCATTCGGCCAGTATAGTACGCATC displayed a PBM binding z-score of 2.24.

Turning to TAGACTAGGTCATGGGCCAGTATACCACGCGAAC, the PBM binding z-score is 1.76.

TCGAGTAGGTTAGCGGCATTCAGAATGGCGTCGA had a PBM binding z-score of -0.635.

CGTCAAATTTCAACTAAGGTAACGTAAAGCACGC had a PBM binding z-score of 0.709.

TCGAGTAGGTTAGTCGGGGCATCCAGCCAACATA came in with a PBM binding z-score of 1.5.

AGTCAAAGTTCAGGACTAGGTAACGTAAAGCACG returned a PBM binding z-score of 2.4.

In the case of TCTTGTAGATCAATAGAGGTTAAGCAAGTGCGCT, the PBM binding z-score came to 2.4.

For CCTCGGAGGACAACAGGAGGTCAGAGGTGCCAGA, the PBM binding z-score stood at 2.28.

Consider ATCGAAAGGTCGAGGTGAGTAAAGAGAAAGGGAA, for which the PBM binding z-score came out at 2.25.

For the sequence TAGCGTAGGTCATGCGGGCCAGTATAGTGTCGGC, the PBM binding z-score was 3.33.

Sequence TCGAGTAGGTTAGGTGCATTCAGAATGGCGTCGA gave a PBM binding z-score of 0.44.

TTACCAAGGTGACAGGTCGTTGATGCACGCCTTG returned a PBM binding z-score of 0.821.

In the case of ATATGTAGGTTAGCTGGGGTTATTCAGACTAGGC, the PBM binding z-score was 3.2.

Regarding ATCTCTAGGTATAAGTTCAGTGAATCCCGAGGAT, the PBM binding z-score was 0.837.

Sequence ATATGTAGGTTAGCTGCGGTCATTCAGACTAGGC registered a PBM binding z-score of 2.23.

In the case of CCTAGCAGGCCAATCTGGGTCTCTCAAGGCTTGA, the PBM binding z-score was -0.64.

TAGGCTAGGTCAGATCGGGCCAGTATACGCTATA showed a PBM binding z-score of 0.927.

In the case of CGTCCAGGGTCAGCAGGTCAGTGAAAGCGACGTG, the PBM binding z-score was found to be 4.15.
